# PubChem BioAssay AID1619 (SRMLSC, 2009)
# In all, about 220,000 compounds went through this assay and about 830 (0.38%) were called active.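 Rule for the calls: active = compound inhibiting the enzyme by more than half at any dose during confirmatory dose-response retesting; inconclusive = strong single-dose inhibitors picked by rank but not retested; inactive = the rest.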 A selection follows. Measured potencies and affinities stand elsewhere.
# Molecular target: Leucine aminopeptidase (Plasmodium falciparum (isolate 3D7)) (UniProt Q8IL11)
# Sequence (Q8IL11 whole entry, looked up): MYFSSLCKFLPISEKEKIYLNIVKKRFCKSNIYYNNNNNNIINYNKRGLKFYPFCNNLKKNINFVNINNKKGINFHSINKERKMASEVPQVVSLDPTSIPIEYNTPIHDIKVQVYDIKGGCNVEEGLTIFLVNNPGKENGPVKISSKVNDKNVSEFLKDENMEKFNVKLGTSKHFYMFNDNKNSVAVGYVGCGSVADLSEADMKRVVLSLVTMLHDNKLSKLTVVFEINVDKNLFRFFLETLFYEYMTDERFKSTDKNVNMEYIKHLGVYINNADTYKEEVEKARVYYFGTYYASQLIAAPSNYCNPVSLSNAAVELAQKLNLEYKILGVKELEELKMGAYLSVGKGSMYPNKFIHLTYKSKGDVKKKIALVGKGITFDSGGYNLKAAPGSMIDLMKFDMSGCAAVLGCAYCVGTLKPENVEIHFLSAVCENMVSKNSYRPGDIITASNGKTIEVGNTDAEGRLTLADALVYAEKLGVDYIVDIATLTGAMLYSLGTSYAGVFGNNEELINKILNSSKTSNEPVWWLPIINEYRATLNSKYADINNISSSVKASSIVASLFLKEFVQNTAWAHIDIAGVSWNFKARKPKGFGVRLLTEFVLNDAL
# Assay: P. falciparum M17LAP inhibitors, primary screen, biochemical, fluorogenic H-Leu-NHMec substrate, 1536-well (AID 1619);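 note: plate controls were full reaction with DMSO carrier for no effect and no enzyme background for full effect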
# Conditions: recombinant M17LAP, H-Leu-NHMec fluorogenic kinetic assay; at 30 µM; hits give high values
row,SMILES,inhibition
1,c1ccc(-c2nc3nc4ccccc4nc3n2Cc2ccco2)cc1,1.08% (inactive)
2,COc1ccc(-c2noc(CCCC(=O)N3CCOCC3)n2)cc1,-3.55% (inactive)
3,COc1cc(/C=N/N=C2/NC(=O)C(CC(=O)O)S2)ccc1OCc1ccc(Cl)cc1 (stereo not given),23.2% (inactive)
4,CCOc1cc(/C=N/N=C2/NC(=O)C(CC(=O)O)S2)ccc1OCc1ccc(Cl)cc1 (stereo not given),5.31% (inactive)
5,CCOc1ccc2[nH]c(=O)c(CN(CCO)C(=O)CC)cc2c1,-5.26% (inactive)
6,Nc1c(C(=O)c2ccccc2)oc2ccc(Br)cc12,-7.77% (inactive)
7,COC(=O)c1oc2ccc(Br)cc2c1NC(=O)c1ccccc1,14.5% (inactive)
8,C=CCNCCOc1c(C)cc(C)cc1Cl,20.1% (inactive)
9,CC1(C(=O)OCC(=O)Nc2ccccc2)CC1(Cl)Cl (stereo not given),1.25% (inactive)
10,CCN(C(=O)Cn1cnc2cc([N+](=O)[O-])ccc2c1=O)C1CCS(=O)(=O)C1 (stereo not given),12.2% (inactive)
11,Cc1ccc(-c2nc(N=Nc3ccc(O)cc3)n[nH]2)cc1,12.9% (inactive)
12,Oc1ccc(-c2cccc(-c3ccc(O)cc3)n2)cc1,1.28% (inactive)
13,O=C(O)c1ccc(N2C(=O)CC(N3C(=O)/C(=C/c4ccc(Cl)cc4)SC3=S)C2=O)cc1 (stereo not given),6.02% (inactive)
14,CCOc1ccc(/C=C2\SC(=S)N(CCC(=O)O)C2=O)cc1,6.65% (inactive)
15,Cc1ccc(NC(=O)/C=C/c2ccco2)nc1,11.5% (inactive)
16,O=C(Nc1ccccc1N1CCCC1)c1ccc([N+](=O)[O-])cc1Cl,9.68% (inactive)
17,CCN1C(=O)/C(=C/C=C2/SCCN2C)SC1=S,-8.41% (inactive)
18,CCCCN1C(=O)/C(=C/C=C2\SCCN2C)SC1=S,-4.21% (inactive)
19,Cc1ccc(S(=O)(=O)N(CC(=O)Nc2ccccc2C(=O)O)c2ccccc2C)cc1,2.3% (inactive)
20,Cc1ccc(S(=O)(=O)N(CC(=O)Nc2ccccc2C(=O)O)c2ccccc2)cc1,4.48% (inactive)

row,SMILES,inhibition
1,COc1ccc(N2C(=O)c3ccccc3C2=O)cc1,-7.95% (inactive)
2,COc1ccc2sc(C)[n+](C)c2c1,-2.85% (inactive)
3,COc1ccc(C(O)(C(=O)NNc2ccc(C)cc2)c2cccs2)cc1 (stereo not given),15.2% (inactive)
4,O=[N+]([O-])c1ccc(-c2cc(-c3ccncc3)nc3ccc4ccccc4c23)cc1,-5.09% (inactive)
5,CC1=C(O)C(=O)OC1c1c(Cl)cccc1Cl (stereo not given),-5.75% (inactive)
6,CCCCSc1nc(C)[nH]c1[N+](=O)[O-],-54.3% (inactive)
7,COc1ccccc1Nc1ncnc2nc[nH]c12,38.3% (inactive)
8,Cc1ccc(Nc2ncnc3nc[nH]c23)cc1Cl,6.48% (inactive)
9,Cc1ccc(-c2nnc(SCC(=O)N/N=C/c3c(C)nn(-c4ccccc4)c3C)n2-c2ccccc2)cc1,-0.81% (inactive)
10,CC(Sc1ccccc1)C(=O)Nc1ccc(S(=O)(=O)N2CCOCC2)cc1 (stereo not given),11.8% (inactive)
11,CC(Sc1ccc(Cl)cc1)C(=O)Nc1ccc(S(=O)(=O)N2CCOCC2)cc1 (stereo not given),1.19% (inactive)
12,CCc1ccccc1NC(=O)C1C(c2ccccc2)C1(Cl)Cl (stereo not given),-8.78% (inactive)
13,O=C(Nc1ccccc1NC(=O)c1c(F)c(F)c(F)c(F)c1F)c1c(F)c(F)c(F)c(F)c1F,8.25% (inactive)
14,CC(C)N(Cc1nc(-c2ccc3c(c2)OCO3)no1)Cc1nccn1C,-7% (inactive)
15,Cc1[nH]nc2c1C1(CCN(Cc3ccccc3)CC1)C(C#N)=C(N)O2,42.9% (inactive)
16,CC(C)c1[nH]nc2c1C1(CCN(Cc3ccccc3)CC1)C(C#N)=C(N)O2,30.2% (inactive)
17,Cc1sc(NC(=O)c2cccc([N+](=O)[O-])c2)c(C(N)=O)c1-c1ccc(C(C)(C)C)cc1,6.91% (inactive)
18,Cc1csc(NC(=O)[C@@H]2CCCN2C(=O)c2cccs2)n1,-1.96% (inactive)
19,CC1=C(C(=O)OCc2ccccc2)C(c2ccc(Cl)cc2)NC(=O)N1CCCCCC(=O)O (stereo not given),47.3% (inactive)
20,CC1=C(C(=O)OCc2ccccc2)C(c2ccc(Cl)cc2Cl)NC(=O)N1CCCC(=O)O (stereo not given),0.51% (inactive)

row,SMILES,inhibition
1,N#Cc1ccc(C(=O)CSc2n[nH]c(=O)n2Cc2ccco2)cc1,-0.26% (inactive)
2,COc1ccc(Cc2nnc(NS(=O)(=O)c3ccccc3)s2)cc1,52.4% (inactive)
3,COc1ccc(Cc2nnc(NS(C)(=O)=O)s2)cc1,11.1% (inactive)
4,O=C(Nc1cccc(Oc2ccc(C(=O)O)c(C(=O)O)c2)c1)c1ccc(-c2ccccc2)cc1,38.5% (inactive)
5,COc1ccc(NC(=O)c2cccs2)cc1,-8.71% (inactive)
6,O=C(O)COc1ccc(NC(=O)c2cccs2)cc1,16.1% (inactive)
7,Cc1cccc(Oc2ccc(NC(=O)c3ccccc3C(=O)O)cc2)c1,2.06% (inactive)
8,CC(=O)Nc1ccccc1N(CC(O)Cn1c2ccccc2c2ccccc21)S(=O)(=O)c1ccc(C)cc1 (stereo not given),11.1% (inactive)
9,CC(=O)CSc1nnc(Cc2ccc3c(c2)OCO3)o1,-2.53% (inactive)
10,Cc1ccc(NC(=O)CN2C(=O)N/C(=C/c3ccc(C)s3)C2=O)cc1,-4% (inactive)
11,Cc1ccc(NC(=O)CN2C(=O)N/C(=C/c3ccc(C)o3)C2=O)cc1,71.1% (inactive)
12,CCn1cc(C(=O)OCC(=O)N2C(C)CCCC2C)c(=O)c2ccc(C)nc21 (stereo not given),0.44% (inactive)
13,CCCSc1nc(O)c(C2OC(=O)c3c2ccc(OC)c3OC)c(=O)n1-c1ccccc1 (stereo not given),31.4% (inactive)
14,CCCCSc1nc(O)c(C2OC(=O)c3c2ccc(OC)c3OC)c(=O)n1C (stereo not given),44.3% (inactive)
15,CCSc1nc(O)c(C2OC(=O)c3c2ccc(OC)c3OC)c(=O)n1CC (stereo not given),41.4% (inactive)
16,CCCCSc1nc(O)c(C2OC(=O)c3c2ccc(OC)c3OC)c(=O)n1-c1ccccc1 (stereo not given),32% (inactive)
17,CC1=CCC2C(=O)N(c3ccc(Br)cc3C)C(=O)C2C1 (stereo not given),-2.62% (inactive)
18,COc1cc(C(=O)O)cc(NC(=O)c2cccs2)c1OC,27% (inactive)
19,CC(NS(=O)(=O)c1ccccc1)C(c1cccs1)N1CCOCC1 (stereo not given),3.6% (inactive)
20,CCOc1ncccc1C(=O)OCC(=O)NCc1ccc2c(c1)OCO2,-8.27% (inactive)
